Measured values published in PubChem BioAssay (NCATS).
Inconclusive results are not listed. Calls of active or inactive are those of the source. Unless noted, calls follow the shape of the dose curve; as a rule, active = well fitted curve in the direction sought with a large enough effect; inconclusive = small, poorly fitted or top-dose-only effect, or another doubt; inactive = no such curve, though single readings can be large; an effect the other way counts as inactive or inconclusive.

Assays:
[1] = target: Rap guanine nucleotide exchange factor 3 (Homo sapiens) (UniProt O95398); assay: Confirmatory qHTS for antagonist of cAMP-regulated guanine nucleotide exchange factor 3 (EPAC1) (AID 1645880); also: nearly all actives have a fitted effect of over 55% in size; also: potency is read from the fitted curve at half-maximal effect
Method in brief: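 Nucleotide exchange uses 100 nM EPAC1, 250 nM RAP1B-BODIPY-GDP and 50 uM GDP, with compounds in a concentration-titration series. After 5 min at room temperature, fluorescence (480 nm ex/540 nm em) is read every 5 min for 30 min. Data are normalized to control ATA and DMSO.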

[2] = target: Rap guanine nucleotide exchange factor 3 (Homo sapiens) (UniProt O95398); assay: Confirmatory qHTS for agonist of cAMP-regulated guanine nucleotide exchange factor 3 (EPAC1) (AID 1645881);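 also: EPAC1 catalysed release of BODIPY-GDP from Rap1B seen as fluorescence loss; 100% = effect of cAMP agonist control; nearly all actives have a fitted effect of over 75% in size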
[3] = target: Rap guanine nucleotide exchange factor 4 (Homo sapiens) (UniProt Q8WZA2); assay: Confirmatory qHTS for agonist of cAMP-regulated guanine nucleotide exchange factor 4 (EPAC2) (AID 1645884);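 also: nucleotide exchange releases bodipy-GDP from Rap1 and this lowers its fluorescence; % is scaled to controls: 0 for no effect and ±100 for the full control effect; nearly all actives have a fitted effect of over 65% in size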
[4] = target: Rap guanine nucleotide exchange factor 4 (Homo sapiens) (UniProt Q8WZA2); assay: Confirmatory qHTS for antagonist of cAMP-regulated guanine nucleotide exchange factor 4 (EPAC2) (AID 1645885); also: % is scaled to controls: 0 for no effect and ±100 for the full control effect; nearly all actives have a fitted effect of over 25% in size
[5] = target: Rap guanine nucleotide exchange factor 3 (Homo sapiens) (UniProt O95398); assay: Counterscreen qHTS for agonist of cAMP-regulated guanine nucleotide exchange factor 3 (EPAC1) (AID 1645889); also: % of control where 0% means no effect; nearly all actives have a fitted effect of over 40% in size
Method in brief: (§1)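 Measured: fluorescence of BODIPY-GDP bound to Rap1B, which falls as exchange proceeds. Conditions include 50 uM competing GDP, 5 and 30 min reads, and a later cAMP challenge for antagonist detection.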

[6] = target: Rap guanine nucleotide exchange factor 3 (Homo sapiens) (UniProt O95398); assay: Counterscreen qHTS for antagonist of cAMP-regulated guanine nucleotide exchange factor 3 (EPAC1) (AID 1645888);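 also: fluorescence loss as bound BODIPY-GDP is released from Rap1B; % of control where 0% means no effect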
Method in brief: as §1

[7] = target: Cytochrome P450 3A4 (Homo sapiens) (UniProt P08684); assay: qHTS Assay for Inhibitors and Substrates of Cytochrome P450 3A4 (AID 884); also: nearly all actives have a fitted effect of over 50% in size; also: potency is read from the fitted curve at half-maximal effect
Method in brief: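 20 nM human CYP3A4 with 25 uM Luciferin-PPXE (at KM) in 200 mM KPO4, preincubated 10 min with compound; NADPH regeneration started a 60 min RT reaction. Luciferin detected by luminescence, normalized to 57 uM ketoconazole as full inhibition.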

[8] = target: Cytochrome P450 3A4 (Homo sapiens) (UniProt P08684); assay: qHTS Assay for Activators of Cytochrome P450 3A4 (AID 885); also: nearly all actives have a fitted effect of over 65% in size
Method in brief: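 Human CYP3A4 (20 nM) with Luciferin-PPXE at 25 uM (its KM) in 200 mM KPO4; 10 min compound preincubation, then NADPH regeneration and 60 min reaction at RT. Luciferin read by luminescence; normalized to 57 uM ketoconazole full inhibition.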

[9] = Confirmation and Secondary Assay for Modulators of Hemoglobin Beta Chain Splicing at IVS2 654 locus (AID 910);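 also: per-well total GFP intensity by laser scanning cytometry after 2-day treatment; % of control where 0% means no effect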
Method in brief: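 HeLa cells stably carrying EGFP interrupted by mutant beta-globin IVS2-654 intron (CMV-driven) were treated with compound for 2 days at 37C; corrected splicing was scored as total peak GFP intensity per well (488 nm excitation, 500-520 nm emission).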

[10] = Confirmation and Secondary Assay for Modulators of Hemoglobin Beta Chain Splicing at IVS2 705 locus (AID 930);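 also: HeLa cells stably expressing the EGFP-705 splicing reporter; GFP fluorescence per well restored by corrected splicing of the IVS2-705 intron in EGFP; % of control where 0% means no effect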
Method in brief: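 Stable HeLa line with EGFP disrupted by mutant beta-globin intron 2 (705). Overnight attachment, then 2 days of compound at 37C, 5% CO2. Signal: peak GFP intensity summed over objects 5-250 µm.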

[11] = target: Ubiquitin carboxyl-terminal hydrolase 1 (Homo sapiens) (UniProt O94782); assay: Inhibitors of USP1/UAF1: Pilot qHTS (AID 504865);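 also: rhodamine fluorescence freed from ubiquitin-rhodamine substrate followed over time; top concentration of the series differs between compounds; % is scaled to controls: 0 for no effect and ±100 for the full control effect; nearly all actives have a fitted effect of over 35% in size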
Method in brief: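 Deubiquitinase activity followed as kinetic rhodamine fluorescence release from 150 nM Ub-Rho. 1 nM USP1/UAF1 with compound, after 15 min room-temperature preincubation, in HEPES pH 7.8 buffer containing TCEP, EDTA, BSA and Tween-20.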

[12] = AP1 Signaling Pathway (AID 357; active = well fitted curve in either direction with a large enough effect, not every such curve was filed as active;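 also: ME-180 reporter cells stimulated with EGF at its EC50 level; % is scaled to controls: 0 for no effect and ±100 for the full control effect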)
Method in brief: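 First, ME-180 AP-1-bla cells were cultured overnight at 37 °C in low-serum Opti-MEM. Next, titrated compounds with EC50 EGF were incubated 5 hours. Finally, CCF4 was added for 2.5 hours and the 460/530 nm ratio recorded.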

[13] = target: Cytochrome P450 1A2 (Homo sapiens) (UniProt P05177); assay: p450-cyp1a2 (AID 410; calls by dose curve; also: potency is read from the fitted curve at half-maximal effect)
Method in brief: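 20nM CYP1A2 with 100uM Luciferin-ME (at Km) in 100mM KPO4; compound preincubated 10 min, NADPH regeneration added, 60 min at room temperature. Luciferin quantified by luminescence after detection reagent; normalized to 57 uM furafylline.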

[14] = NFAT Signaling Pathway (AID 444; active = well fitted curve in either direction with a large enough effect, not every such curve was filed as active;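 also: carbachol stimulus at about its EC50 of 1 µM final; % is scaled to controls: 0 for no effect and ±100 for the full control effect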); conditions: Jurkat NFAT-bla M1, carbachol, beta-lactamase ratio, 5 h; at 17.2 µM (top of the series) unless noted
Method in brief: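 Jurkat cells carrying an NFAT-driven β-lactamase reporter and co-transfected muscarinic M1 receptor were treated with compound plus carbachol (1 uM final, an EC50 level) for 5 h at 37 °C. CCF4 loading followed for 1 h at RT; 460/530 nm ratio gave %activity.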

[15] = Stat Signaling Pathway (AID 446; active = well fitted curve in either direction with a large enough effect, not every such curve was filed as active;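 also: ME-180 cervical cancer cells given 40 pM IL-6 alongside compound; SIE-controlled beta-lactamase reporter measured as 460/530 nm FRET emission ratio; % is scaled to controls: 0 for no effect and ±100 for the full control effect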)
Method in brief: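 ME-180 cells carrying a SIE-driven beta-lactamase reporter are stimulated with 40 pM IL-6 for 5 h at 37C in the presence of compound. The 460/530 nm FRET substrate ratio is read after 2.5 h at RT. Data are normalised to 300 pM IL-6 and to 125 nM JAK inhibitor controls.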

[16] = target: Glucocorticoid receptor (Homo sapiens) (UniProt P04150); assay: GR-GFP Redistribution (AID 450;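 active = compounds whose dose series gives a full or clear partial fitted curve of increased nuclear translocation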; also: potency is read from the fitted curve at half-maximal effect); conditions: U2OS GR-GFP nuclear translocation, laser cytometry, 2 h
[17] = target: Glucocorticoid receptor (Homo sapiens) (UniProt P04150); assay: GR-EFC Redistribution (AID 451; calls by dose curve; also: potency is read from the fitted curve at half-maximal effect); conditions: CHO-K1 GR-EFC translocation, beta-gal luminescence, 2 h
Method in brief: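 CHO-K1 cells stably expressing nuclear-localized β-gal enzyme acceptor and GR fused C-terminally to the enzyme donor fragment; ligand-driven nuclear translocation restores β-gal by complementation. Compounds titrated up to 46 uM final, 2 h at 37 °C; luminescence read.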

[18] = target: Mitogen-activated protein kinase 10 (Mus musculus) (UniProt Q61831); assay: JNK3 AlphaScreen Assay (AID 530; active = well fitted curve in either direction with a large enough effect, not every such curve was filed as active;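 also: kinase came from lysate of stimulated human HepG2 cells; signal reports phosphorylation of biotinylated GST-cJun 1-79 at Ser73 with 10 µM ATP; % is scaled to controls: 0 for no effect and ±100 for the full control effect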)
Method in brief: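 Inhibitors reduce antibody binding to phosphorylated biotin-cJun, lowering AlphaScreen luminescence. Lysates from HepG2 cells pre-activated by IL-1beta plus TNF-alpha supplied JNK3; compounds were titrated.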

[19] = target: 3',5'-cyclic-AMP phosphodiesterase 4B (Homo sapiens) (UniProt Q07343); assay: qHTS Assay for Inhibitors of PDE-IV (AID 607; active = well fitted activation curve with a large enough effect in the main read-out, with a control signal flat, not every such curve was filed as active; also: % of control where 0% means no effect)
Method in brief: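 HEK293 ACTOne cells with CNG channel (1000/well), endogenous PDE4; membrane potential dye, compounds up to 22.9 uM final. Fluorescence Ex 535/Em 590; RO 20-1724 (100 uM final) as reference.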

Chain of Rap guanine nucleotide exchange factor 3 (Homo sapiens) (O95398 whole entry, looked up): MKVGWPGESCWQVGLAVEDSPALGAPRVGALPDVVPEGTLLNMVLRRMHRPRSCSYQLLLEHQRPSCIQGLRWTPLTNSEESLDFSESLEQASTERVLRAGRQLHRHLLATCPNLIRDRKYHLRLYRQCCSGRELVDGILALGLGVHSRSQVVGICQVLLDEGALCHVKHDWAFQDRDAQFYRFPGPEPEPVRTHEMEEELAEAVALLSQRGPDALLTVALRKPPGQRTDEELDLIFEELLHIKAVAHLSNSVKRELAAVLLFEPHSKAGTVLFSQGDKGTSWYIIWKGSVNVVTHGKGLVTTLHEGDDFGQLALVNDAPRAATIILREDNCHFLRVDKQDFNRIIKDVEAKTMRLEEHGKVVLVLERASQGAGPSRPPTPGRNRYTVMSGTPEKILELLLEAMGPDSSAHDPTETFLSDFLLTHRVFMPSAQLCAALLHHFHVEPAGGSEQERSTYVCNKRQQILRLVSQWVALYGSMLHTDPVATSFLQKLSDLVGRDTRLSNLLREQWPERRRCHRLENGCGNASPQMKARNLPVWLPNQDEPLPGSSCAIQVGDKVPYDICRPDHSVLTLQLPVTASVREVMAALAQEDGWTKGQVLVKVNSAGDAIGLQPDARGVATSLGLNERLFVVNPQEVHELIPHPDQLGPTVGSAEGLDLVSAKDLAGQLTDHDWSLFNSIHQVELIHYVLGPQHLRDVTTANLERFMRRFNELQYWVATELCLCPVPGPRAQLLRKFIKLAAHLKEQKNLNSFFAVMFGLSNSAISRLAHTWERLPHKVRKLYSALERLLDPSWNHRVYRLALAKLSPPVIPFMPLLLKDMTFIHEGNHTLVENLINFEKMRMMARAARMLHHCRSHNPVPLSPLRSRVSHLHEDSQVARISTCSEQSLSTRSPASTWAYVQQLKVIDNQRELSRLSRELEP
Chain of Rap guanine nucleotide exchange factor 4 (Homo sapiens) (Q8WZA2 whole entry, looked up): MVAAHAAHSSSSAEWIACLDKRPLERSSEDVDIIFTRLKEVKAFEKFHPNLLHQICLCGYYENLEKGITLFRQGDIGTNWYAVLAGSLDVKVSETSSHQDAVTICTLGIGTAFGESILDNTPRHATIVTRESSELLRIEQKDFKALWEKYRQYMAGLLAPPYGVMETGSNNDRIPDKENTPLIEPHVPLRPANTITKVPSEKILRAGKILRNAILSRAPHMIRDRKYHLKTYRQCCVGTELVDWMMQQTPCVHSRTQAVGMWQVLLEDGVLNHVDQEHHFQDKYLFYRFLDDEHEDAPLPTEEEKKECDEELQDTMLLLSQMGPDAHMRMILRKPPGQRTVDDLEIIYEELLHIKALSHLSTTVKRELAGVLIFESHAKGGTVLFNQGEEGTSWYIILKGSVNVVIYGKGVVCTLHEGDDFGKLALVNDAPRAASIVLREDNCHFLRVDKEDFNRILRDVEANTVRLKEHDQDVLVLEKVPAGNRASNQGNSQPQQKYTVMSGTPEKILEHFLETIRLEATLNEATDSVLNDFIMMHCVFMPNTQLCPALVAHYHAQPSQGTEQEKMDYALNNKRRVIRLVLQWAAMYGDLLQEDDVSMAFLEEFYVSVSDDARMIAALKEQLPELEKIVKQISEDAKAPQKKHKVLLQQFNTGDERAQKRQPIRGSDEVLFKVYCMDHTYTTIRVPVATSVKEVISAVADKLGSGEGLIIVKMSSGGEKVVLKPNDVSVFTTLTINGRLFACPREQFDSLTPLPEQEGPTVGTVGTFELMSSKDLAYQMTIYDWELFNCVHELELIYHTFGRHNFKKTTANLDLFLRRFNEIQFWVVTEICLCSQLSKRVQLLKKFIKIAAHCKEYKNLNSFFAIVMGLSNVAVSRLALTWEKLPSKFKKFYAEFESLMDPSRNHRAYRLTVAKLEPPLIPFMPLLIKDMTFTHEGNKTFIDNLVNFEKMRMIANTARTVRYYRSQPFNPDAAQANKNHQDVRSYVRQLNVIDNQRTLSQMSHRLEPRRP
Chain of Cytochrome P450 3A4 (Homo sapiens) (P08684 whole entry, looked up): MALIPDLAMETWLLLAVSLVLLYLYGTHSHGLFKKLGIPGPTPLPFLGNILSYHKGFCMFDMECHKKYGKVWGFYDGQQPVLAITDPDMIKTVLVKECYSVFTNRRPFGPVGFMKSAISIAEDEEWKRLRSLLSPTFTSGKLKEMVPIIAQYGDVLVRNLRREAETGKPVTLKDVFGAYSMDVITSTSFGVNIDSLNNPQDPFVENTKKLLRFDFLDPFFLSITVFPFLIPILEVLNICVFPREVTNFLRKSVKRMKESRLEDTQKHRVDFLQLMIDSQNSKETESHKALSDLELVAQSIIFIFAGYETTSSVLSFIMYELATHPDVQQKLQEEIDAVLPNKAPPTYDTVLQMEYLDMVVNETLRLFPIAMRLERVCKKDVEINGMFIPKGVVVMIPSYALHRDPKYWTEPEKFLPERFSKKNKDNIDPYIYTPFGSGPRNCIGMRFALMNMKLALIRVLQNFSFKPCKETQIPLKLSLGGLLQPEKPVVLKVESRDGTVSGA
Chain of Glucocorticoid receptor (Homo sapiens) (P04150 whole entry, looked up, the tested form may be a part): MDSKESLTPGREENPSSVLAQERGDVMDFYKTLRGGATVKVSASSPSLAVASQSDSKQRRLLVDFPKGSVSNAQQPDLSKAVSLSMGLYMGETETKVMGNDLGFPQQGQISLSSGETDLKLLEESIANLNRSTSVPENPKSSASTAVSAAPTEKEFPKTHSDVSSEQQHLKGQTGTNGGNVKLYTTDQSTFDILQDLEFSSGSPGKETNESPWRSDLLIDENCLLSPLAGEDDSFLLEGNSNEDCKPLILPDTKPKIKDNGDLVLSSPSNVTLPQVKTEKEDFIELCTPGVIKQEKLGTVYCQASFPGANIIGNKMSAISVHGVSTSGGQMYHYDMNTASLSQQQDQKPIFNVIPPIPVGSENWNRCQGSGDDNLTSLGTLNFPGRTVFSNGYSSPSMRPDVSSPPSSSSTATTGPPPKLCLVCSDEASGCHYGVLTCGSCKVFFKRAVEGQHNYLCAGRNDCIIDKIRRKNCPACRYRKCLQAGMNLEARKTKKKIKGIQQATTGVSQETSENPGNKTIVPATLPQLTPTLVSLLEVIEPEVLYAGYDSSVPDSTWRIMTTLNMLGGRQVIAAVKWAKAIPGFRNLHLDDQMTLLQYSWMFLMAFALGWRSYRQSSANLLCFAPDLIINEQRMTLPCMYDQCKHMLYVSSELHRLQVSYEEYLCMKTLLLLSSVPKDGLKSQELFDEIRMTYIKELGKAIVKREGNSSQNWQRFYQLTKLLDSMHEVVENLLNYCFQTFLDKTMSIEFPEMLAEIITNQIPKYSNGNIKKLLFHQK
Chain of Ubiquitin carboxyl-terminal hydrolase 1 (Homo sapiens) (O94782 whole entry, looked up): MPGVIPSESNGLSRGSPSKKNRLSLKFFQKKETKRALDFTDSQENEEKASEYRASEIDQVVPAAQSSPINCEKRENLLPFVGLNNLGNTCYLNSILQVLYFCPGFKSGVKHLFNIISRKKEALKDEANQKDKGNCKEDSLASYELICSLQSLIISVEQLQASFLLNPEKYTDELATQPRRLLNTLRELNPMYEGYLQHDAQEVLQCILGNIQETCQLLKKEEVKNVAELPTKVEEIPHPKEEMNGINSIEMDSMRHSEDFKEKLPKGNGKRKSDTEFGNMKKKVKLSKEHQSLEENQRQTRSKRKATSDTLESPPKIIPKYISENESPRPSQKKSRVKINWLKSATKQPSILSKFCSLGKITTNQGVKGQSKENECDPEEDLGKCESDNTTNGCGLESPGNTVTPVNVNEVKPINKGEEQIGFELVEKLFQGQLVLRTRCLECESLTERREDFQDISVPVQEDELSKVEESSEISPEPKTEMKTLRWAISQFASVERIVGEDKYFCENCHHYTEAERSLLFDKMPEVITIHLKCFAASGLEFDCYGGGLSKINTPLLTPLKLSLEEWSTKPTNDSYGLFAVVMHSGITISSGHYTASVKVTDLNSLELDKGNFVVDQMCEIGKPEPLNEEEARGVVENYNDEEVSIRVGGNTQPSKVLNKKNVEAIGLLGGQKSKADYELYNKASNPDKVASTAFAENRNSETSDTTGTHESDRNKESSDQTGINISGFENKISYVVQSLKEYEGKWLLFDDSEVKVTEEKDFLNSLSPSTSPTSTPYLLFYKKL
Chain of 3',5'-cyclic-AMP phosphodiesterase 4B (Homo sapiens) (Q07343 whole entry, looked up): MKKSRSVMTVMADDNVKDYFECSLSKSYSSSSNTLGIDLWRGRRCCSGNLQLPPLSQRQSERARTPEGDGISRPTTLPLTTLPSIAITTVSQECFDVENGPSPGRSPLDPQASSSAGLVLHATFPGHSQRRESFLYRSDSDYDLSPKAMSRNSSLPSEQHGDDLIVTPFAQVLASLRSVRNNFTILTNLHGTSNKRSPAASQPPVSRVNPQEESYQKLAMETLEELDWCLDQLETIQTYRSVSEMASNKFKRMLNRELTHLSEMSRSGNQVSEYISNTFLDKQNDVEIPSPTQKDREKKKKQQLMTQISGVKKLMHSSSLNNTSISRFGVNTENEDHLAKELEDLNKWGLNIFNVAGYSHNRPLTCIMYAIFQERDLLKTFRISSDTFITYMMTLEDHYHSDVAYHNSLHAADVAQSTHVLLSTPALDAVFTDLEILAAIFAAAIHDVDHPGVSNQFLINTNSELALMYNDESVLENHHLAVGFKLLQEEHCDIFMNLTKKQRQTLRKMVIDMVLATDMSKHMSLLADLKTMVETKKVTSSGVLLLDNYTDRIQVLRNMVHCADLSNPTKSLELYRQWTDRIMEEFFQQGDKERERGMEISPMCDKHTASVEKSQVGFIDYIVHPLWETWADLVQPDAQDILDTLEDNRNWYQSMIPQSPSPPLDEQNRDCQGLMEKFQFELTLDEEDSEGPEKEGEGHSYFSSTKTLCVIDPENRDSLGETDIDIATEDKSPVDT

Cc1ccc2nc(-c3ccccc3)c(Cc3ccccc3C(F)(F)F)n2c1
inactive: Potency [1] | Potency [2] | Potency [3] | Potency [4] | Potency [5]

COc1ccc(NC(=O)c2ccc(NC3=NC4CS(=O)(=O)CC4S3)cc2)cc1 (stereo unspecified)
inactive: Potency [1] | Potency [2] | activation [3] 1.91% [at 17.1 µM, percent relative to cAMP agonist control] | Potency [4] | activity change, negative = inhibition [6] -1.99% [at 30.8 µM] | activation [5] 0.693% [at 30.8 µM]

O=C1NC(=Nc2ccccc2Cl)S/C1=C\c1cccc([N+](=O)[O-])c1O
inactive: Potency [2] | Potency [3] | Potency [4] | Potency [5]
active: Potency [1] 21.3 µM

Cc1cccc(NC(=S)NC(=O)/C=C/c2ccco2)c1
active: Potency [1] 75.7 µM
inactive: Potency [2] | Potency [3] | Potency [4] | Potency [5]

CC(=O)OC1CC2C(C)(C)C(O)CC[C@@]2(C)C2CC[C@@]3(C)C(c4ccoc4)OC(=O)C4O[C@@]43[C@]12C (stereo partly specified)
inactive: Potency [8] | Potency [9] | Potency [10]
active: Potency [7] 2.51 µM

Nc1ncnc2nc(Cl)[nH]c12
inactive: Potency [7] | Potency [9] | Potency [10] | Potency [11]

O=C(O)c1ccc(Nc2ncnc3ccccc23)cc1
inactive: Potency [1] | Potency [2] | Potency [3] | Potency [4] | Potency [5]

Cc1c(C)c2c(c(C)c1O)CC[C@@](C)(C(=O)O)O2
active: Potency [13] 20 µM
inactive: outcome [12] | activity change, negative = inhibition [14] 9.85% | outcome [15] | Potency [16] > 20.6 µM | Potency [17] > 20.6 µM | Potency [18] | outcome [19] | Potency [8] | Potency [11]

C/C=C(/C)C(=O)OC1C(OC(C)=O)[C@@]2(CO)C(O)C[C@@]3(C)C(=CCC4[C@@]5(C)CCC(OC6OC(C(=O)O)[C@@H](O[C@@H]7OC(CO)C(O)C(O)C7O)C(O)[C@H]6O[C@@H]6OC(CO)C(O)C(O)C6O)[C@](C)(CO)C5CC[C@@]43C)C2CC1(C)C (stereo partly specified)
inactive: Potency [7] | Potency [9] | Potency [10]

O=C1CSC2(C(=O)N(Cc3cccc(C(F)(F)F)c3)c3ccccc32)N1c1ccc(F)c(F)c1 (stereo unspecified)
inactive: Potency [1] | Potency [2] | Potency [3] | Potency [4] | Potency [6] | Potency [5]

C=C1C[C@@]23C[C@]1(O)CC[C@@H]2[C@]12C=C[C@@H](O)[C@](C)(C(=O)O1)[C@H]2[C@H]3C(=O)O
inactive: outcome [12] | activity change, negative = inhibition [14] -11.2% | outcome [15] | Potency [16] > 20.6 µM | Potency [17] > 20.6 µM | Potency [18] | outcome [19] | Potency [11]
